In the supplement of paper PMC7411640:
Counter-ions that a name gives are not always drawn.

tested on: MDA-MB-468; test: phospho-S6 immunofluorescence (DAPI-normalised), per-plate z-score; higher = higher phospho-S6 signal (less pathway suppression); conditions: co-treatment: lapatinib 1 uM; 24 h
Protocol: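 GPCR-targeted compound library (MedChemExpress HY-L006) tested on MDA-MB-468 PTEN-null TNBC cells in 384-well plates at 0.1, 1 or 10 uM, combined with vehicle, GDC0941 450 nM or lapatinib 1 uM, for 24 h. Phospho-S6 (S240/244) immunofluorescence normalised to DAPI and expressed as a per-plate z-score; values are the mean of biological triplicates.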

Row | Structure (SMILES) | phospho-S6 immunofluorescence (z-score)
1 | OC(CNCC(O)C1CCc2cc(F)ccc2O1)C1CCc2cc(F)ccc2O1 (stereo unspecified) [Nebivolol (hydrochloride)] (compound 10 µM) | -3.76
2 | O=C(NCC(=O)N1CC[C@H](N[C@H]2CC[C@@](O)(c3ccc(-c4ncccn4)cn3)CC2)C1)c1cccc(C(F)(F)F)c1 (compound 10 µM) | -0.77
3 | CN1CC2c3ccccc3Oc3ccc(Cl)cc3C2C1 (stereo unspecified) [Asenapine (hydrochloride)] (compound 10 µM) | -2.17
4 | CC(C)(C)NC[C@H](O)COc1nsnc1N1CCOCC1 [(S)-Timolol (Maleate)] (compound 10 µM) | 0.33
5 | CC(=O)Oc1cc(C(C)C)c(OCCN(C)C)cc1C [Moxisylyte (hydrochloride)] (compound 10 µM) | -0.11
6 | Cc1noc(-c2ccc(-c3ccc(CC(=O)O)cc3)cc2)c1NC(=O)OC(C)c1ccccc1Cl (stereo unspecified) (compound 10 µM) | 0.28
7 | Clc1ccc2c(c1)N=C(N1CCNCC1)c1ccccc1N2 [N-Desmethylclozapine] (compound 10 µM) | -3.16
8 | c1ccc(CN(CC2=NCCN2)c2ccccc2)cc1 [Antazoline (hydrochloride)] (compound 10 µM) | 0.23
9 | CCOC(=O)N1CCC(=C2c3ccc(Cl)cc3CCc3cccnc32)CC1 [Loratadine] (compound 10 µM) | -0.82
10 | O=C(Nc1ccc([N+](=O)[O-])cc1O)Nc1ccccc1Br (compound 10 µM) | 0.89
11 | CN(C)CCN(Cc1ccccc1)c1ccccn1 [Tripelennamine (hydrochloride)] (compound 10 µM) | -0.31
